# Inconclusive results are not listed. Active and inactive are the calls of the source.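 How the source made its calls, unless noted: active means normalized viability below 100% at a tested concentration; inactive means the rest.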
# Tests used:
# [1] = viability loss in pontine glioma line – cell-based, SU-DIPG-XVII, MIPE5.0, CellTiter-Glo, qHTS, dose response (AID 1347060; cut-off not given, nearly all actives have AC50 up to about 26 µM;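 on AC50: cells exposed to compound for 48 hours before viability readout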); conditions: CellTiter-Glo ATP luminescence
# [2] = viability loss in pontine glioma line – cell-based, SU-DIPG-XIII, MIPE4.0, CellTiter-Glo, qHTS, dose response (AID 1347061; cut-off not given, nearly all actives have AC50 up to about 37 µM;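 further: cells exposed to compound for 48 hours before readout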); conditions: CellTiter-Glo ATP luminescence
# [3] = viability loss in pontine glioma line – cell-based, JHH-DIPG-1, MIPE4.0, CellTiter-Glo, qHTS, dose response (AID 1347062; cut-off not given, nearly all actives have AC50 up to about 27 µM;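 on AC50: cells exposed to compound for two days before readout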); conditions: JHH-DIPG-1 viability, CellTiter-Glo ATP luminescence
# [4] = viability loss in pontine glioma line – cell-based, SU-DIPG-IV, MIPE4.0, CellTiter-Glo, qHTS, dose response (AID 1347063; cut-off not given, nearly all actives have AC50 up to about 30 µM;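 further: compound exposure lasted 48 hours before the viability readout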); conditions: CellTiter-Glo ATP luminescence
# [5] = viability loss in pontine glioma line – cell-based, SU-DIPG-XIII, MIPE5.0, CellTiter-Glo, qHTS, dose response (AID 1347064; cut-off not given, nearly all actives have AC50 up to about 23 µM;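 on AC50: cells exposed to compound for 48 hours before the viability read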); conditions: CellTiter-Glo ATP luminescence
# [6] = viability loss in pontine glioma line – cell-based, SU-DIPG-XXV, MIPE5.0, CellTiter-Glo, qHTS, dose response (AID 1347065; cut-off not given, nearly all actives have AC50 up to about 26 µM;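 further: cells exposed to compound for 48 hours before ATP readout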); conditions: CellTiter-Glo ATP luminescence
# [7] = JHH-DIPG-1 glioma cell viability, MIPE5.0 library, CellTiter-Glo luminescence, qHTS (AID 1347067; cut-off not given, nearly all actives have AC50 up to about 26 µM;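 further: cells exposed to compound for 48 hours before readout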); conditions: JHH-DIPG-1 glioma viability, CellTiter-Glo ATP luminescence
# [8] = growth inhibition of DIPG cells – cell-based, MIPE5.0 library, qHTS (AID 1347068; cut-off not given, nearly all actives have IC50 up to about 30 µM); conditions: SU-DIPG-XXV viability
# [9] = growth inhibition of DIPG cells – cell-based, MIPE4.0 library, CellTiter-Glo luminescence, qHTS (AID 1347066; cut-off not given, nearly all actives have AC50 up to about 30 µM;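 further: cells exposed to compound for 48 hours before readout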); conditions: SU-DIPG-VI viability, CellTiter-Glo ATP luminescence
# [10] = viability loss with induced miR-34 in A549 – imaging, A549 dox-inducible miR-34, nuclei and caspase counts, primary screen (AID 1347080;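 active means compounds whose cell count with miR-34 switched on is under 0.7 times the count with it off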); conditions: A549 miR-34 inducible, Hoechst nuclei count, 48 h
# [11] = MELAS cybrid and Rieske KO viability enhancers – cell-based, MELAS cybrids, Rieske KO mouse fibroblasts, CellTiter-Glo, primary screen (AID 1508586;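 active means mean z-score across replicates of 1.96 or higher in either the MELAS or the Rieske mutant cell line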;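 further: z relative to plate mean and SD of compound and empty wells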); conditions: low glucose
# [12] = compounds altering HSF1 focus formation in cells – imaging, Selleck Cancer Library (AID 1347162; in the data active means plate-normalised HSF1 focus index below about 0.46); conditions: human cells, HSF1 nuclear foci imaging, at 10 µM; SSMD: measured here: HSF1 foci SSMD mean; cell count: measured here: cell number; plate-normalised HSF1 focus index: stronger effect = lower value
# [13] = drug combination growth inhibition, ovarian cancer – cell-based, oncology-focused library, rucaparib conditional, profiling panel (AID 1508598); conditions: patient-derived ovarian cancer cells, CellTiter-Glo viability, 144 h, stronger effect = lower value
# [14] = stronger effect = lower value, cell number ratio, induced over uninduced
# [15] = measured here: relative caspase fold change +Dox/-Dox
# [16] = measured here: total cells with miR-34 induction, stronger effect = lower value
# [17] = measured here: total cells without miR-34 induction
# [18] = MELAS cybrid survival, CellTiter-Glo 48 h, stronger effect = higher value
# [19] = Rieske KO mouse fibroblast survival, CellTiter-Glo 72 h
structure (smiles),measurement,setting,value
O=[N+]([O-])c1cn2c(n1)OC[C@@H](OCc1ccc(OC(F)(F)F)cc1)C2,AC50,[1],26.3 µM (active)
same,outcome,[2],inactive
same,outcome,[3],inactive
same,outcome,[4],inactive
same,outcome,[5],inactive
same,outcome,[6],inactive
same,outcome,[7],inactive
same,outcome,[8],inactive
CC(C)n1nc(-c2cc3cc(O)ccc3[nH]2)c2c(N)ncnc21,AC50,[1],2.63 µM (active)
same,AC50,[2],18.7 µM (active)
same,AC50,[3],9.35 µM (active)
same,AC50,[4],0.148 µM (active)
same,AC50,[5],1.66 µM (active)
same,AC50,[6],742 nM (active)
same,AC50,[9],20.9 µM (active)
same,AC50,[7],2.63 µM (active)
same,fold change,[10]; [14],0.892 (inactive)
same,fold change,[10]; [15],1.11
same,cell count,[10]; [16],1620
same,cell count,[10]; [17],1820
same,z-score,[11]; [18],5.6 (active)
same,z-score,[11]; [19],-2.66
COC(=O)N1CCN(Cc2cccc(NC(=O)Nc3ccc(C)nc3)c2F)CC1,outcome,[1],inactive
same,outcome,[2],inactive
same,outcome,[3],inactive
same,outcome,[4],inactive
same,outcome,[5],inactive
same,outcome,[6],inactive
same,outcome,[9],inactive
same,outcome,[7],inactive
same,fold change,[10]; [14],0.947 (inactive)
same,fold change,[10]; [15],1.41
same,cell count,[10]; [16],9170
same,cell count,[10]; [17],9680
same,z-score,[11]; [18],-0.446 (inactive)
same,z-score,[11]; [19],0.371
Nc1ccc(C(=O)Nc2cccc(-c3nc(N4CCOCC4)c4oc5ncccc5c4n3)c2)cn1,AC50,[1],4.68 µM (active)
same,AC50,[2],18.7 µM (active)
same,AC50,[3],16.6 µM (active)
same,AC50,[4],16.6 µM (active)
same,AC50,[5],8.33 µM (active)
same,AC50,[6],2090 nM (active)
same,AC50,[9],11.8 µM (active)
same,AC50,[7],8.33 µM (active)
same,fold change,[10]; [14],1.02 (inactive)
same,fold change,[10]; [15],0.903
same,cell count,[10]; [16],2410
same,cell count,[10]; [17],2370
same,SSMD,[12],-0.394
same,cell count,[12],6980
same,plate-normalised HSF1 focus index,[12],0.989 (inactive)
same,z-score,[11]; [18],3.1 (active)
same,z-score,[11]; [19],-2.85
same,viability,"[13]; at 0.000305 µM, OCI-C5x cells, with rucaparib 10 µM, 100% = cells with rucaparib alone",106% (inactive)
same,viability,"[13]; at 0.000305 µM, OCI-C5x cells, without rucaparib",111% (inactive)
same,viability,"[13]; at 0.000305 µM, OCI-P5x cells, with rucaparib 20 µM, 100% = cells with rucaparib alone",83.5% (active)
same,viability,"[13]; at 0.000305 µM, OCI-P5x cells, without rucaparib",86.3% (active)
same,viability,"[13]; at 0.00122 µM, OCI-C5x cells, with rucaparib 10 µM, 100% = cells with rucaparib alone",106% (inactive)
same,viability,"[13]; at 0.00122 µM, OCI-C5x cells, without rucaparib",107% (inactive)
same,viability,"[13]; at 0.00122 µM, OCI-P5x cells, with rucaparib 20 µM, 100% = cells with rucaparib alone",68.8% (active)
same,viability,"[13]; at 0.00122 µM, OCI-P5x cells, without rucaparib",85.2% (active)
same,viability,"[13]; at 0.00488 µM, OCI-C5x cells, with rucaparib 10 µM, 100% = cells with rucaparib alone",105% (inactive)
same,viability,"[13]; at 0.00488 µM, OCI-C5x cells, without rucaparib",108% (inactive)
same,viability,"[13]; at 0.00488 µM, OCI-P5x cells, with rucaparib 20 µM, 100% = cells with rucaparib alone",71.1% (active)
same,viability,"[13]; at 0.00488 µM, OCI-P5x cells, without rucaparib",81% (active)
same,viability,"[13]; at 0.0195 µM, OCI-C5x cells, with rucaparib 10 µM, 100% = cells with rucaparib alone",115% (inactive)
same,viability,"[13]; at 0.0195 µM, OCI-C5x cells, without rucaparib",112% (inactive)
same,viability,"[13]; at 0.0195 µM, OCI-P5x cells, with rucaparib 20 µM, 100% = cells with rucaparib alone",56.8% (active)
same,viability,"[13]; at 0.0195 µM, OCI-P5x cells, without rucaparib",74.2% (active)
same,viability,"[13]; at 0.0781 µM, OCI-C5x cells, with rucaparib 10 µM, 100% = cells with rucaparib alone",122% (inactive)
same,viability,"[13]; at 0.0781 µM, OCI-C5x cells, without rucaparib",117% (inactive)
same,viability,"[13]; at 0.0781 µM, OCI-P5x cells, with rucaparib 20 µM, 100% = cells with rucaparib alone",114% (inactive)
same,viability,"[13]; at 0.0781 µM, OCI-P5x cells, without rucaparib",117% (inactive)
same,viability,"[13]; at 0.313 µM, OCI-C5x cells, with rucaparib 10 µM, 100% = cells with rucaparib alone",147% (inactive)
same,viability,"[13]; at 0.313 µM, OCI-C5x cells, without rucaparib",131% (inactive)
same,viability,"[13]; at 0.313 µM, OCI-P5x cells, with rucaparib 20 µM, 100% = cells with rucaparib alone",109% (inactive)
same,viability,"[13]; at 0.313 µM, OCI-P5x cells, without rucaparib",119% (inactive)
same,viability,"[13]; at 1.25 µM, OCI-C5x cells, with rucaparib 10 µM, 100% = cells with rucaparib alone",150% (inactive)
same,viability,"[13]; at 1.25 µM, OCI-C5x cells, without rucaparib",151% (inactive)
same,viability,"[13]; at 1.25 µM, OCI-P5x cells, with rucaparib 20 µM, 100% = cells with rucaparib alone",111% (inactive)
same,viability,"[13]; at 1.25 µM, OCI-P5x cells, without rucaparib",107% (inactive)
same,viability,"[13]; at 5 µM, OCI-C5x cells, with rucaparib 10 µM, 100% = cells with rucaparib alone",178% (inactive)
same,viability,"[13]; at 5 µM, OCI-C5x cells, without rucaparib",138% (inactive)
same,viability,"[13]; at 5 µM, OCI-P5x cells, with rucaparib 20 µM, 100% = cells with rucaparib alone",80% (active)
same,viability,"[13]; at 5 µM, OCI-P5x cells, without rucaparib",78.9% (active)
